Screens (PubChem BioAssay)
HPGD block: qHTS Assay for Inhibitors of HPGD (15-Hydroxyprostaglandin Dehydrogenase); Potency, µM, for inactives: at the top dose activity change, negative = inhibition, usual class: inhibitors; AID 894, 2007; hit rate 4.3% among 150,000; purified HPGD, NADH fluorescence kinetic, PGE2 substrate; note: potency is the fitted concentration of half-maximal effect
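NADH formation kinetics: reaction with 30 uM PGE2 and 1 mM NAD+ (final), 20 nM enzyme, Tris-HCl pH 8 with Tween 20, after 15 min compound preincubation at room temperature. Fluorescence change, last versus first of five reads.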
ALDH1A1 block: qHTS Assay for Inhibitors of Aldehyde Dehydrogenase 1 (ALDH1A1) | Purified ALDH1A1, NADH fluorescence, propionaldehyde substrate | AID 1030, 2008 | Potency, µM (highest dose often 75.3 µM), inactives show top-dose activity, negative = inhibition, usual class: inhibitors | hit rate 7.3% among 220,000;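 note: potency is the fitted concentration of half-maximal effect; plate controls were no enzyme wells and a reference inhibitor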
Target sequence (P00352 whole entry, looked up): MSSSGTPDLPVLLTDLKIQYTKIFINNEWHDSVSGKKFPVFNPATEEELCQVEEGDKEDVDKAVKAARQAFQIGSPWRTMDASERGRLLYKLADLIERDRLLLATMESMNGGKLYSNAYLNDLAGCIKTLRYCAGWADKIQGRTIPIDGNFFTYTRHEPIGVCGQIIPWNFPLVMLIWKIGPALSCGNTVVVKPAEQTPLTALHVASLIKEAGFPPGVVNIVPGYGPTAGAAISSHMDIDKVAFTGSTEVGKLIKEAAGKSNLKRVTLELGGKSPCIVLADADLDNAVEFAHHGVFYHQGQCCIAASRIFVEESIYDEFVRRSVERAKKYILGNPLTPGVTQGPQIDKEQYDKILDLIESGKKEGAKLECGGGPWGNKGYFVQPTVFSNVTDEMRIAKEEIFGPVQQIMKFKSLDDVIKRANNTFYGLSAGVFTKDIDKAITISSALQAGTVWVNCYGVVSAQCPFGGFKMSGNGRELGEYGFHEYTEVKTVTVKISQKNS
PNC inhibitor: High Content Assay for Compounds that inhibit the Assembly of the Perinucleolar Compartment; PC3M PTB-GFP, PNC prevalence imaging, 16 h; stronger effect = lower value; activity change (PNC), negative = inhibition, % at 10 µM; hit rate 3.1% among 140,000; AID 2417, 2010;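 active = readout at or below -70, meaning at least 70% loss of cells showing the perinucleolar compartment, a nuclear body marking cancer cells; inconclusive = readout between -30 and a set limit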;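 note: plate controls were DMSO wells for no effect and camptothecin positive control wells for full effect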
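PC3M cells stably expressing PTB-GFP, 750–1000 cells/well, treated 16 h at 37 °C with compound (23 nl of library stock), in duplicate. After paraformaldehyde fixation and Hoechst stain, imaged at 20x; PNC prevalence scored by image analysis.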
Numbers without * were called inactive; ? = inconclusive; nt = not tested or not shown; [ ] = another dose, or the depositor's remark. An excerpt weighted towards active compounds, which were near 11% of everything screened. Unless noted, calls come from the whole dose curve; as a rule, active = well fitted inhibition curve with a large enough effect (not every such curve was filed as active); inconclusive = small, poorly fitted or top-dose-only effect, or another doubt; inactive = no such curve, though single readings can be large or run the other way. Unless noted, % is set by controls: 0 for no effect and ±100 for the full control effect.

SMILES	HPGD block	ALDH1A1 block	PNC inhibitor
CN(C)CCCNS(=O)(=O)c1ccc(Oc2ncc(C(F)(F)F)cc2Cl)cc1	-13.1%	19.6%	26.1
CC12CCC(C(=O)Nc3ccc(Br)cn3)(OC1=O)C2(C)C (stereo not drawn)	nt	-1.3%	nt
O=C(O)C1CCN(C(=O)COc2ccc(Br)cc2)CC1	nt	4.4%	nt
Cc1ccc(NCc2nnc(SCC(=O)Nc3cccc(O)c3)n2CC2CCCO2)c(C)c1 (stereo not drawn)	-8.2%	3.98µM*	?
O=C(NCc1cccs1)C1CCCN(S(=O)(=O)c2ccc3c(c2)OCO3)C1 (stereo not drawn)	nt	-4.4%	?
Cc1nn2c(NCCOCCO)c3c(nc2c1-c1ccccc1)CCCC3	-15.2%	31.6µM*	87.7
O=C(O)/C(=C\c1ccco1)NC(=O)c1cccc2ccccc12	-9.7%	12.3%	50.7
CCN(CC)C(=O)C1CCCN(c2ccc([N+](=O)[O-])cc2/C=N/NC(=O)c2cccc(O)c2)C1 (stereo not drawn)	-25.9%	28.2µM*	-7.6
Cc1cc(O)ccc1N/C=C/c1onc(C)c1[N+](=O)[O-]	nt	11.9%	nt
O=C1NCCCN1Cc1ccc(F)cc1	-14.3%	2.3%	36.8
O=c1[nH]c2ccc(S(=O)(=O)NCc3ccccc3)cc2[nH]1	nt	7.3%	nt
CCOC(=O)C(Cc1ccc(NC(=O)/C(=C\c2ccccc2)NC(=O)c2ccccc2)cc1)N1C(=O)c2ccccc2C1=O (stereo not drawn)	-6.7%	17.5%	-2.4
O=C(CN1C(=O)C2CC=CCC2C1=O)NCc1cccs1 (stereo not drawn)	nt	28.2µM*	nt
O=C(CSc1nnc(-c2cccnc2)n1Cc1ccco1)c1ccccc1	15.8µM*	?	16.1
CCOC(=O)Cn1c(S(=O)(=O)Cc2ccc(F)cc2)nc(-c2ccccc2)c1-c1ccccc1	-13.7%	2.5%	-2.6
COc1ccc(N(Cc2ccco2)C(=O)c2ccccc2F)cc1OC	-1.3%	11.8%	-0.6
O=C1CC(N2CCOCC2)C(=O)N1c1cc(Cl)cc(Cl)c1 (stereo not drawn)	-25.7%	3.16µM*	?
COc1ccccc1-c1nn2c(-c3ccccc3Cl)nnc2s1	-11.2%	-11.1%	-25.1
O=C(CSc1n[nH]c(-c2cccs2)n1)NCc1cccs1	17.8µM*	24.4%	29.7
CC(C)C1Cc2c(sc(NC(=S)NC(=O)c3ccccc3)c2C#N)CO1 (stereo not drawn)	-24.8%	-6.4%	-15.8
O=C(NCCc1ccc(F)cc1)c1cc(=O)c2ccccc2o1	nt	1.2%	nt
O=C(COc1cccc2ccccc12)N/N=C/c1ccncc1	nt	2.9%	nt
CNC1=CN(O)C(c2ccccc2)=c2cc(Cl)ccc2=N1	-14.4%	13.8%	nt
CCOc1ccc(N2C(=O)c3cccnc3C2Nc2ccc(C)cc2)cc1 (stereo not drawn)	-4.4%	-0.5%	15.5
COCc1[nH]nc2c1C(c1cc(OC)c(O)c(OC)c1)C(C#N)=C(N)O2 (stereo not drawn)	-21.7%	?	-11.5
SMILES	HPGD block	ALDH1A1 block	PNC inhibitor
COc1ccc(C2/C(=C(/O)c3ccc(C)cc3)C(=O)C(=O)N2C)cc1 (stereo not drawn)	-11.3%	-0.4%	-10.9
CCO[C@H]1OC(C(=O)O)=C[C@@H](C2CC2)[C@@H]1CCCO	nt	7.1%	nt
CCN(C(=O)c1ccco1)c1nnc(-c2ccc(OC)cc2)s1	?	?	-100.0*
COc1ccc(CCNC(=O)c2ccc(-c3ccc([N+](=O)[O-])cc3)o2)cc1OC	-8.0%	10µM*	23.0
Cc1cc(Cl)c(S(=O)(=O)N2CCCCCC2)cc1OCC(=O)NC1CCCCC1	-17.0%	?	45.7
CC(=O)Nc1ccc(NC(=S)Nc2ccccc2)cc1	-8.5%	-0.3%	-21.6
Cc1ccccc1NC(=S)NCc1ccco1	-14.4%	-7.3%	1.4
O=C(CSc1ccc(F)cc1)N1CCC(c2nc3ccccc3s2)CC1	-21.2%	7.08µM*	-17.4
Cc1ccc2c(c1)c(CC(=O)Nc1ccc(F)cc1)c(C(=O)O)n2C	?	-2.2%	22.6
O=C(CNC(=O)c1cccc(F)c1)N/N=C/c1cccc([N+](=O)[O-])c1	-15.1%	?	22.7
CCN(CC)C(=O)c1ccc(COc2ccccc2Cl)cc1	0.355µM*	?	?
CCOc1ccc(C(=O)/C=C/Nc2ccc(S(=O)(=O)N=C(N)N)cc2)cc1	-16.8%	?	?
CCc1nn2c(N(C)CCO)cc(C)nc2c1-c1ccc(F)cc1	nt	5.8%	nt
c1ccc2c3c([nH]c2c1)[C@@H]1[C@H]2CC[C@H]([C@H]4CCCN[C@H]42)N1CC3	?	-7.6%[20.9 µM]	nt
O=C1/C(=C/N(C(=O)c2ccco2)c2ccc(Br)cc2)Sc2ccccc21	31.6µM*	?	171.5
CN(c1ccccc1)c1nc2ccsc2c(=O)s1	28.2µM*	-15.7%	17.8
Cc1ccc(S(=O)(=O)N2CCN(C(=O)c3cc(=O)[nH]c4ccccc34)CC2)c(C)c1	-26.8%	?	0.5
O=C(CSc1nc2ccccc2[nH]1)N/N=C/C=C/c1ccccc1[N+](=O)[O-]	-10.4%	4.47µM*	-28.2
COCc1cc(C)nc(SCC(=O)N2CCC(C)CC2)c1C#N	-15.8%	7.94µM*	2.0
Cc1ccc(C)n1-c1nc(=S)[nH][nH]1	15.8µM*	25.1µM*	-5.0
O=C(COc1ccccc1)Nc1ccc(S(=O)(=O)N2CCCC2)cc1	-6.6%	-6.0%	-24.9
COc1ccc(C2NC(=S)N3C(c4ccc(OC)cc4)NC(=S)N23)cc1 (stereo not drawn)	?	11.2µM*	40.8
CCCCNC(=O)c1ccc2c(c1)ncn2C1CCCC1	8.91µM*	-4.9%	0.5
O=C1OC(/C(=C\Nc2cc(Cl)ccc2O)[N+](=O)[O-])c2ccccc21 (stereo not drawn)	nt	14.1µM*	nt
COC(=O)C1=C(C(=O)OC)[C@@H]2N(C)c3ccccc3[C@@]23C[C@@H](C(=O)OC)N(S(=O)(=O)c2ccc(C#N)cc2)C3=N1	1.0%	2.3%[13.5 µM]	nt
SMILES	HPGD block	ALDH1A1 block	PNC inhibitor
O=C(COC(=O)c1ccc[nH]c1=O)NC1CCCC1	-4.2%	1.2%	?
Cc1cccc(N(Cc2cc3ccccc3[nH]c2=O)S(C)(=O)=O)c1	nt	23.8µM*	nt
Cc1cccc(N2CCN(C(=O)CN3CCOc4ccccc43)CC2C)c1 (stereo not drawn)	-0.2%	?	5.8
CC(C)C[C@@H](CC(=O)N[C@@H](CCC(=O)O)CC(=O)O)NC(=O)[C@@H]1CNCC[C@H]1NC(=O)C[C@@H](NC(=O)C[C@H](Cc1ccccc1)NC(=O)[C@@H]1CCCC[C@H]1N)C(C)C	-8.5%	-8.6%	nt
CCn1c(=O)[nH]c2cc(Cl)c(Cl)cc21	-12.1%	7.1%	nt
CCn1cc(C(C)NC(=O)COc2ccc(Cl)cc2C)c(C)n1 (stereo not drawn)	-20.1%	7.6%	-95.0*
O=C(COC(=O)c1cnccn1)c1ccc(Cl)cc1	nt	0.2%	nt
COc1cccc(C(=O)Nc2ccc(NC(C)=O)cc2)c1	-4.7%	-1.7%	12.9
CCOC(=O)c1ccc(N2C(=O)C=CC2=O)cc1	1.41µM*	0.0631µM*	?
CCN1/C(=C2\OC(=S)N(C)C2=O)Sc2ccccc21	-21.2%	-18.3%	-18.8
COC(=O)c1ccccc1NC(=O)C1CCCN(S(=O)(=O)c2ccc(F)cc2)C1 (stereo not drawn)	-19.9%	-2.1%	-89.1*
